Data as given in PubChem BioAssay AID1734 (Vanderbilt High Throughput Screening Facility, 2009).
Calls of active or inactive are those of the source. The rule behind the calls is not given here.

Experiments:
[1] = KCC2 and NKCC1 inhibition by rubidium flux, cell-based, NKCC1 counter-screen (AID 1734); settings: KCC2-expressing cells, NKCC1 counter-screen
[2] = target: Solute carrier family 12 member 5 (Homo sapiens) (UniProt Q9H2X9); test: as above; settings: KCC2-expressing cells
Solute carrier family 12 member 5 (Homo sapiens), sequence (Q9H2X9 whole entry, looked up): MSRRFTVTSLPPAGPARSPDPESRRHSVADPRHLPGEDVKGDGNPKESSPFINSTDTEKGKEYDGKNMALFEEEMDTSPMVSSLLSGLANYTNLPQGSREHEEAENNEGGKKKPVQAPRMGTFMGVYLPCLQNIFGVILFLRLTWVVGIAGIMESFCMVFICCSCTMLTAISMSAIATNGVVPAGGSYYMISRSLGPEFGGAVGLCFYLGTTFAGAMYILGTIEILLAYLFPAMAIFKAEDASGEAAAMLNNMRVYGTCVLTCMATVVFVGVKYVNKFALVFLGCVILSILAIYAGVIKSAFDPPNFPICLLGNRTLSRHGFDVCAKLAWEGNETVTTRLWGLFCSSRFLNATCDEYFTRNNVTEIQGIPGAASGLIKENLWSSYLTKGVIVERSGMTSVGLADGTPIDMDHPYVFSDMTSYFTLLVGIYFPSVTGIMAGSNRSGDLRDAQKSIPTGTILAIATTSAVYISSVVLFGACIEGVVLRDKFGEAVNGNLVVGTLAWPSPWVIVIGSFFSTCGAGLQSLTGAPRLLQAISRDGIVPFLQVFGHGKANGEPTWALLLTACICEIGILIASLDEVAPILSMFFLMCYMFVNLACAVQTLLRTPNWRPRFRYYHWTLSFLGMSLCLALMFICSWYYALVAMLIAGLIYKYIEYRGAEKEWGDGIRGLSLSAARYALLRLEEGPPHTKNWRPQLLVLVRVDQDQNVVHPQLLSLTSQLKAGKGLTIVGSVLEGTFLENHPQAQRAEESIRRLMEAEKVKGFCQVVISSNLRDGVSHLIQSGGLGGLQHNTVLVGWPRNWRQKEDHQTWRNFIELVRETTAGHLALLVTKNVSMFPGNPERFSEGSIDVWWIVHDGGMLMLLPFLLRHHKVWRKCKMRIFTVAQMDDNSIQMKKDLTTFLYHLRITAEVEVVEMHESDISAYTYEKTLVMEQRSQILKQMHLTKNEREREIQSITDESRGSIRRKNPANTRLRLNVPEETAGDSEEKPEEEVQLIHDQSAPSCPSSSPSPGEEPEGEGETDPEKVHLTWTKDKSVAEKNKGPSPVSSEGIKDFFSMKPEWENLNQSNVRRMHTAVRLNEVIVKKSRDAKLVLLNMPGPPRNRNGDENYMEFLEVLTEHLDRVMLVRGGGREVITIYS

`CN(Cc1ccccc1)S(=O)(=O)c1ccc(Cl)c(C(=O)NCCc2ccccn2)c1` showed an inhibition ([1]; at 5 µM) of 44.4% and an inhibition ([1]; at 50 µM) of 53.4%.
With `O=C(Nc1ccc(S(=O)(=O)NCc2ccccc2)cc1)c1ccccc1[N+](=O)[O-]` the inhibition ([1]; at 5 µM) was 24.2% and the inhibition ([1]; at 50 µM) was 31.2%.
For `O=C(Cn1cnc2c(nnn2Cc2ccc(F)cc2)c1=O)N1CCCc2ccccc21`, the inhibition ([1]; at 5 µM) was 28.1% and the inhibition ([1]; at 50 µM) was 27.7%.
With `CCOc1ccc(Nc2n[nH]c(=S)s2)cc1` the inhibition ([1]; at 5 µM) was 44.9%, the inhibition ([1]; at 50 µM) was 67.4% and the outcome [2] was “inactive”.
Work on `O=C(OCC(=O)N1CCN(C(=O)c2ccco2)CC1)c1sc2ccccc2c1Cl` yielded an inhibition ([1]; at 5 µM) of 33.3% and an inhibition ([1]; at 50 µM) of 55.4%.
In the case of `CC(C)c1onc(C(=O)N2CCN(Cc3ccccc3)CC2)c1[N+](=O)[O-]`, the inhibition ([1]; at 5 µM) is reported as 6.1% and the inhibition ([1]; at 50 µM) is reported as 15.5%.
`Cc1ccc(Nc2nnc(SCC(=O)c3cc4ccccc4o3)s2)cc1C` showed an inhibition ([1]; at 5 µM) of 46.3% and an inhibition ([1]; at 50 µM) of 53.4%.
With `O=C(NCCOc1ccccc1F)c1ccccc1SCc1ccc(F)cc1` the inhibition ([1]; at 5 µM) was 34.2% and the inhibition ([1]; at 50 µM) was 45.8%.
In the case of `O=C(Cn1cnc2c(nnn2Cc2ccccc2)c1=O)N1CCCc2ccccc21`, the inhibition ([1]; at 5 µM) is reported as 23.4% and the inhibition ([1]; at 50 µM) is reported as 33.2%.
`O=C(CN1C(=O)NC2(CCCC2)C1=O)Nc1nc(-c2ccc(F)cc2)cs1` gave an inhibition ([1]; at 5 µM) of 39.2% and an inhibition ([1]; at 50 µM) of 43.6%.
`Cc1nc(CC(=O)Nc2nc(-c3ccccc3)cs2)cs1` showed an inhibition ([1]; at 5 µM) of 35.5% and an inhibition ([1]; at 50 µM) of 38.1%.
In the case of `O=C(CCS(=O)(=O)Cc1ccccc1)Nc1nc2c(s1)CCCC2`, the inhibition ([1]; at 5 µM) is reported as 35.8% and the inhibition ([1]; at 50 µM) is reported as 37.1%.
For `CCOc1ccc(N2C(=O)C3Sc4[nH]c(=O)sc4C(/C=C/c4ccccc4)C3C2=O)cc1` (centres undefined), the inhibition ([1]; at 5 µM) was 67.4% and the inhibition ([1]; at 50 µM) was 90.8%.
Work on `O=S(=O)(NCc1ccccc1)c1ccc(Cl)c(S(=O)(=O)NCc2ccccc2)c1` yielded an inhibition ([1]; at 5 µM) of 13.5% and an inhibition ([1]; at 50 µM) of 30.5%.
Compound `Cc1cnc(NC(=O)CSc2nnc(Cc3ccccc3)o2)s1` has an inhibition ([1]; at 5 µM) of 9.9% and an inhibition ([1]; at 50 µM) of 16.8%.
For `O=C(NCC1CCCN(C(=O)c2cccnc2)C1)c1ccc(-c2ccccc2)cc1` (centres undefined), the inhibition ([1]; at 5 µM) was 31.2%, the inhibition ([1]; at 50 µM) was 40.3% and the outcome [2] was “inactive”.
For `O=C(/C=C/c1ccccc1)Nc1scc(-c2ccccc2)c1C(=O)O`, the inhibition ([1]; at 5 µM) was 25.2% and the inhibition ([1]; at 50 µM) was 72.8%.
Compound `CC1Cc2ccccc2N1C(=O)c1ccc(N2CCCC2)c([N+](=O)[O-])c1` (centres undefined) has an inhibition ([1]; at 5 µM) of 22.9% and an inhibition ([1]; at 50 µM) of 48.5%.
In the case of `O=C(O)CCn1c(SCc2cccc3ccccc23)nc2ccccc21`, the inhibition ([1]; at 5 µM) is reported as 57.5% and the inhibition ([1]; at 50 µM) is reported as 80.5%.
In the case of `CCc1ccc(OCCNC(=O)c2ccccc2SCc2ccc(F)cc2)cc1`, the inhibition ([1]; at 5 µM) is reported as 45.3%, the inhibition ([1]; at 50 µM) is reported as 47.9% and the outcome [2] is reported as “inactive”.
`Cc1csc(NC(=O)CSc2ccc(-c3ccccc3)nn2)n1` showed an inhibition ([1]; at 5 µM) of 12.9% and an inhibition ([1]; at 50 µM) of 19.7%.
With `CCCn1c(N)c(C(=O)CSc2nnc(Cc3ccccc3)o2)c(=O)n(C)c1=O` the inhibition ([1]; at 5 µM) was 15.4% and the inhibition ([1]; at 50 µM) was 28.3%.
In the case of `Cc1ccc(-c2ccc(S(=O)(=O)NCC3CCCO3)cc2)cc1` (centres undefined), the inhibition ([1]; at 5 µM) is reported as 21.8% and the inhibition ([1]; at 50 µM) is reported as 26.6%.
In the case of `Cc1ccc(NC(=O)c2ccccc2NS(=O)(=O)c2ccc(Cl)s2)cc1`, the inhibition ([1]; at 5 µM) is reported as 65.1%, the inhibition ([1]; at 50 µM) is reported as 68.4% and the outcome [2] is reported as “inactive”.
`O=C(Cn1cnc2c(nnn2Cc2ccccc2)c1=O)c1ccc(Cl)cc1` gave an inhibition ([1]; at 5 µM) of 25.1% and an inhibition ([1]; at 50 µM) of 40.6%.
